# Measurements published in paper PMC4552634, “A New Set of Chemical Starting Points with Plasmodium falciparum Transmission-Blocking Potential for Antimalarial Drug Discovery” (PLoS ONE, 2015).
# Where two headings read alike, the source gives them in different places. Screen size: about 13,000 compounds; about 3,200 (25%) showed an effect of 50% or more. This is one part of the list.
# Tested on: P. falciparum stage V gametocytes
# Design: BacTiter-Glo ATP luminescence viability of purified stage V gametocytes in 384-well plates, per cent inhibition versus DMSO
# Conditions: 48 h, 5 µM, inhibitor
Compound,% Inhibition [%],% Inhibition (% Inhibition) [%]
O=C(Cc1cnc[nH]1)Nc1cccc(-c2ccc(-c3nc4ccccc4[nH]3)cc2)c1 [TCMDC-136947],6.174,
O=C(/C=C/c1ccsc1)NC1CCC(CN2CCC(c3c[nH]c4ccccc34)CC2)CC1 (centres unmarked) [TCMDC-140294],-21.49,
N#Cc1c(N)nc(SCC(=O)Nc2cc(C(F)(F)F)ccc2Cl)c(C#N)c1-c1cccs1 [TCMDC-123750],-5.622,
CCNC(=O)Nc1cccc(-c2cccc(-c3nc4c(C)cccc4[nH]3)c2)c1 [TCMDC-133172],-6.099,
O=C(Cc1ccccc1)NC(CCN1CCC(NC(=O)c2ccc(Cl)cc2)CC1)c1ccc(Cl)c(Cl)c1 (stereo not drawn) [TCMDC-141709],-3.295,
COc1ccc(-c2ccc(NC(=O)c3cccc(C#N)c3)cc2)cc1CN1CCNCC1 [TCMDC-132530],-2.653,
Cc1ccnc2nc(C(=O)Nc3cc(C(F)(F)F)ccc3N3CCCCC3)nn12 [TCMDC-124492],-24.2,
Cc1ccc(/C=C/C(=O)NCCCCCN2CCN(C(=O)Nc3ccc(Cl)c(C(F)(F)F)c3)CC2)cc1 [TCMDC-136099],10.82,
CCCCCC(C)N=C(Nc1ccc([N+](=O)[O-])cc1O)Nc1ccccc1Br (stereo not drawn) [TCMDC-140073],-48.06,
CC(C)c1cccc(OCC2CCN(c3ccc(C(=O)Nc4ccccc4)cn3)CC2)c1 [TCMDC-134261],7.313,
Cc1cc2nc(-c3ccc(C(=O)NCc4cccc(C(F)(F)F)c4)cc3)[nH]c2cc1C [TCMDC-140431],-14.71,
COc1ccc(-c2ccc(NC(=O)c3ccc(Cl)cc3)cc2)cc1CN1CCNCC1 [TCMDC-133338],93.69,
S=C(Nc1ccccc1Cl)NC1CCC(CN2CCC(c3c[nH]c4ccccc34)CC2)CC1 (centres unmarked) [TCMDC-140179],20.48,
CC(O)C1CCCCN1C(=O)c1cccc(-c2cccc(-c3nc4cc(F)ccc4[nH]3)c2)c1 (centres unmarked) [TCMDC-132339],25.33,
O=C(Nc1ccc2c(c1)CCN2C1CCN(Cc2ccc(O)cc2)C1)c1ccco1 (stereo not drawn) [TCMDC-135066],-16.31,
COc1ccc(CN2CCC(CN3CC4(OC3=O)c3ccccc3-c3ccccc34)C2)c(O)c1 (stereo not drawn) [TCMDC-136069],30.12,
COc1ccc(NC(=O)[C@H](CC(C)C)Nc2ccnc(NCCc3ccc(F)cc3)n2)cc1 [TCMDC-134826],23.86,
CCN1CCC(NCc2ccc(-c3ccc(Cl)cc3)cc2)CC1 [TCMDC-141354],41.97,
FC(F)(F)c1ccc(CSc2ccc3nnc(-c4ccccn4)n3n2)cc1 [TCMDC-125344],51.34,
O=C(Nc1cccc(CN2CCN(C(=O)c3ccccc3)CC2)c1)c1ccco1 [TCMDC-136321],-15.6,
CN(C)c1ccc(-c2csc(C(=O)NC3CCN(Cc4ccc(C(C)(C)C)cc4)C3)c2)cc1 (stereo not drawn) [TCMDC-134476],63.77,
CCOC(=O)c1c(SCc2cccc(F)c2F)[nH]c2ccccc2c1=O [TCMDC-141118],58.44,
N#Cc1ccc(Sc2nnc(-c3ccccc3Cl)n2CC2CCCCC2)cc1[N+](=O)[O-] [TCMDC-135616],15.71,

Compound,% Inhibition [%],% Inhibition (% Inhibition) [%]
COc1ccc(CC(=O)NC(CCN2CCC3(CCc4ccccc43)CC2)c2ccc(Cl)c(Cl)c2)cc1 (centres unmarked) [TCMDC-141762],-72.25,
O=C(Nc1cccc(-c2cccc(-c3nc4ccc(F)cc4[nH]3)c2)c1)c1csnn1 [TCMDC-136899],16.2,
C=CCc1ccccc1OCC(O)CN(C1CCCCC1)C1CCCCC1 (stereo not drawn) [TCMDC-123906],-42.05,
CC(C)C[C@H](NC(=O)[C@H](Cc1ccccc1)NC(=O)CCN1C(=O)COc2ccc(C(=O)O)cc21)C(=O)NC(CC1CCCCC1)C(O)CC(=O)NCCCn1ccnc1 (stereo partly drawn) [TCMDC-131640],6.577,
CN(Cc1cccc(C#N)c1)C1CCN(c2cc(NC(=O)c3cccc(F)c3)ccn2)CC1 [TCMDC-134972],21.14,
N#Cc1ccc2c(c1)CCN(CCC1CCC(NC(=O)c3cc4ccc(Cl)cc4[nH]3)CC1)C2 (centres unmarked) [TCMDC-139194],-33.95,
CCCNC(=O)Nc1cc2cc(-c3cccc(CN4CCCCC4)c3)ccc2n2c(C)nnc12 [TCMDC-136740],104.3,
O=C(NC(=S)Nc1cc(C(F)(F)F)cc(C(F)(F)F)c1)c1ccc(Cl)cc1 [TCMDC-124077],25.76,
Cc1cc(-c2cccc(CNCc3ccc(F)cc3)c2)ccc1S(=O)(=O)NCCN1CCCC1 [TCMDC-132278],105,
CN1CCCC(CN2CCN(Cc3cccc(-c4ccc(-c5nc6ccc(F)cc6[nH]5)cc4)c3)CC2)C1 (stereo not drawn) [TCMDC-133891],104.2,
CCn1ncc(Cl)c1CN(C)S(=O)(=O)c1ccc2ccccc2c1 [TCMDC-124904],17.76,
Cc1cc(N[C@@H](CC(C)C)C(=O)NCc2cccc(F)c2)nc(NCC2CCCCC2)n1 [TCMDC-134916],-56.42,
Cn1nc(-c2ccc(S(=O)(=O)NC3CCC(CN4CCC(c5c[nH]c6ccccc56)CC4)CC3)s2)cc1C(F)(F)F (centres unmarked) [TCMDC-140166],,62.77
O=C(Nc1cccc(CN2CCCN(Cc3ccc(O)cc3)CC2)c1)c1cccc(C(F)(F)F)c1 [TCMDC-141836],-28.76,
Cn1nc(-c2ccc(S(=O)(=O)NC3CCC(CN4CCC(c5c[nH]c6ccccc56)CC4)CC3)s2)cc1C(F)(F)F (centres unmarked) [TCMDC-140174],,96.23
CC(CNC(=O)C(c1cc2ccccc2o1)N1CCN(C(c2ccccc2)c2ccccc2)CC1)c1ccccc1 (centres unmarked) [TCMDC-141010],11.08,
CCSc1ccccc1CON1C(N)=NC(N)=NC1(C)C [TCMDC-131324],26.32,
NC(=NCCc1ccccc1Cl)c1ccc2ccccc2c1 [TCMDC-137524],-3.713,
Oc1ccc2c(c1NCC1CCCCC1)CCCC2 [TCMDC-138157],-18.15,
O=C(c1ccc(F)c2ccccc12)N1CCc2cc3nccc(N4CCN5CCC[C@H]5C4)c3cc21 [TCMDC-140043],23.61,
N#Cc1ccc(N(CCOc2ccc3c(c2)CCC(=O)N3)Cc2ccccc2C(F)(F)F)cc1C(F)(F)F [TCMDC-132801],23.33,
Cc1cccc2[nH]c(-c3cccc(-c4ccc(NC(=O)C(=O)c5cccn5C)cc4)c3)nc12 [TCMDC-136909],70.67,
CC(C)(C)C1CC(=O)CC2C(=O)N(C3CCCCC3)C(=O)C21 (centres unmarked) [TCMDC-139129],-1.455,

Compound,% Inhibition [%],% Inhibition (% Inhibition) [%]
CCCCCCP(=O)(COc1ccc(CCN(CC(O)COc2cccc3[nH]c(C(N)=O)cc23)CC(O)COc2cccc3[nH]c(C(N)=O)cc23)cc1)OCCCC (stereo not drawn) [TCMDC-139041],20.08,
CCC(O)c1ccc(Br)cc1NC(=O)c1cccc(Cl)c1 (stereo not drawn) [TCMDC-125394],16.03,
CCOCCCn1c(=N)c(C(=O)NCc2ccc(OC)cc2)cc2c(=O)n3cccc(C)c3nc21 [TCMDC-125406],75.07,
CC(=O)Oc1c(C2CCN(CCCCNC(=O)c3ccc(NC(=O)c4ccc(Cl)cc4)cc3)CC2)ccc2ccccc12 [TCMDC-138657],89.12,
N#Cc1ccc2c(c1)CCN(CCC1CCC(NC(=O)/C=C/c3cccc4ccccc34)CC1)CC2 (centres unmarked) [TCMDC-139777],-39.21,
O=C(Nc1ccccc1C(F)(F)F)NC1CCC(CN2CCC(c3c[nH]c4ccccc34)CC2)CC1 (centres unmarked) [TCMDC-140177],,-23.5
Cc1ccccc1Cn1ccc2c3c(N)nc(N)nc3ccc21 [TCMDC-137812],70.17,
Nc1cc(-c2cc3c(OCc4ccccc4)cccc3[nH]2)ccn1 [TCMDC-134290],-55.8,
C[C@@H](N=C(Nc1ccc(C#N)cc1O)Nc1ccccc1Cl)c1ccc(Br)cc1 [TCMDC-140257],-91.02,
CCC(CC)(Cc1ccccc1)NC(=O)[C@H](Cc1ccc(OC)c(OC)c1)Nc1ccc(C#N)c2ccccc12 [TCMDC-136638],82.88,
CCc1cn2c3c(cc(C(=O)N[C@@H](Cc4ccccc4)[C@H](O)CN[C@@H](C)CC)cc13)N(C)S(=O)(=O)CC2 [TCMDC-135801],46.03,
COCCN1CCC(N(CC2(O)CCN(c3ccc(C(F)(F)F)cc3)CC2)C(=O)Cn2c(SCc3cccc(F)c3F)cc(=O)c3ccccc32)CC1 [TCMDC-141629],101.7,
COc1ccc(C2CCN(CCCCNC(=O)c3ccc(NC(=O)c4ccc(Cl)cc4)cc3)CC2)c(OC)c1 [TCMDC-138254],47.57,
O=C(Nc1ccc(-c2ccccc2)cc1)Nc1cccc(Cn2nc(Cl)c(N3CCCNCC3)cc2=O)c1 [TCMDC-141695],3.325,
CSc1ccc(NC(=O)Nc2cc(C)nc3ccccc23)cc1Br [TCMDC-139874],-51.95,
O=C(Nc1ccccc1C(F)(F)F)NC1CCC(CN2CCC(c3c[nH]c4ccccc34)CC2)CC1 (centres unmarked) [TCMDC-140197],,5.962
C[C@@H](Oc1cc(-n2cnc3ccc(NC(=O)CCN4CCCCC4)cc32)sc1C(N)=O)c1ccccc1Cl [TCMDC-135971],64.1,
COc1cc2nccc(Nc3ccc4c(cnn4Cc4cccc(F)c4)c3)c2cc1OC.Cl [TCMDC-138105],-72.46,
CN1CCN(c2ccnc3cc4c(cc23)N(Cc2ccccc2)CC4)CC1 [TCMDC-139341],-3.615,
CCOC(=O)c1[nH]c(-c2cccnc2)nc1NC(=S)NCc1ccccc1 [TCMDC-138784],-4.964,
NC(=O)c1ccccc1Nc1nc(Nc2cccc(N3CCN(CCO)CC3)c2)ncc1Cl [TCMDC-134114],94.95,
NS(=O)(=O)CCc1cccc(Nc2nccc(-c3c(-c4cccc(NC(=O)c5c(F)cccc5F)c4)nn4ccccc34)n2)c1 [TCMDC-135791],-73.1,
